Here are results for seven sequences from the supplement of paper PMC6555819.

What all share (experiment): PBM binding z-score (relative to random genomic background probes); higher = stronger binding; sequences stand for … in GC…GCGATTGACAGCGTAGAATGAAGG
Assay [1] deals with FXR:RXRa (NR concentration 270 nM, RXRa partner concentration 90 nM). In short, it runs like this: (§1)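 Binding buffer was PBS pH 7.4 with 2% milk, 0.02% Triton X-100, 1 mM DTT, 0.2 mg/mL BSA and 0.4 mg/ml salmon testes DNA. In it, ligand-free nuclear receptor dimers were incubated 1 h on custom Agilent 4×180K protein-binding microarrays carrying double-stranded probes. Antibodies against each partner (one per run) detected binding, and z-scores were calculated against random background probes after regression normalization of scanned fluorescence.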

Assay [2] concerns LXRa:RXRa (NR concentration 270 nM, RXRa partner concentration 90 nM). Summed up: as §1
Assay [3] relates to LXRa homodimer (NR concentration 270 nM). Summed up:
as §1

Assay [4] deals with LXRb:RXRa (NR concentration 270 nM, RXRa partner concentration 90 nM). Summed up:
as §1

The subject of assay [5] is LXRb homodimer (NR concentration 270 nM). In short, it runs like this:
as §1

Assay [6] has as its system PPARa:RXRa (NR concentration 270 nM, RXRa partner concentration 90 nM). Summed up:
as §1

Assay [7] concerns PPARg:RXRa (NR concentration 180 nM, RXRa partner concentration 90 nM). In short, it runs like this: as §1
Assay [8] relates to PPARg:RXRa 270nM:90nM, anti-RXR (NR concentration 270 nM, RXRa partner concentration 90 nM). Summed up: as §1
For assay [9], the system named is PPARg:RXRa 30nM:10nM, anti-RXR (NR concentration 30 nM, RXRa partner concentration 10 nM). In short, it runs like this: as §1
Assay [10] concerns PPARg:RXRa 90nM:30nM, anti-RXR (NR concentration 90 nM, RXRa partner concentration 30 nM). In short, it runs like this:
as §1

Assay [11] has as its system PPARg:RXRa DBDmut IVT, anti-RXR (DBD mutation: RXRa K156A/R161A, NR concentration 270 nM, RXRa partner concentration 90 nM). In short, it runs like this: as §1
For assay [12], the system named is PPARg:RXRa IVT, anti-PPARg (NR concentration 270 nM, RXRa partner concentration 90 nM). In short, it runs like this:
as §1

Assay [13] relates to PPARg DBDmut:RXRa IVT, anti-PPARg (DBD mutation: PPARg1 K132A/R137A, NR concentration 270 nM, RXRa partner concentration 90 nM). In short, it runs like this: as §1
The subject of assay [14] is PPARg DBDmut IVT, anti-PPARg (DBD mutation: PPARg1 K132A/R137A, NR concentration 270 nM). In short, it runs like this: as §1
Assay [15] deals with PPARg homodimer (NR concentration 180 nM). Summed up: as §1
Assay [16] relates to PXR:RXRa (NR concentration 270 nM, RXRa partner concentration 90 nM). In short, it runs like this: as §1
The test system of assay [17] is PXR homodimer (NR concentration 270 nM). In short, it runs like this:
as §1

Assay [18] relates to RARa:RXR (NR concentration 270 nM, RXRa partner concentration 90 nM). In short, it runs like this:
as §1

In assay [19] the test system is RARa homodimer (NR concentration 270 nM). In short, it runs like this:
as §1

Assay [20] relates to RARb:RXRa (NR concentration 270 nM, RXRa partner concentration 90 nM). Summed up:
as §1

On to CCGACTGGGCCATAAGGTTACCATAAGCCAGCCC, for which the PBM binding z-score was 0.273 in [1]; 1.84 in assay [2]; -0.402 in assay [3]; 0.636 in [4]; -0.941 in assay [5]; 1.4 in assay [6]. The PBM binding z-score turned out to be 1.57 in assay [7]; 2.48 in assay [8]; 0.644 in assay [9]; 2.05 in [10]; 1.93 in assay [11]; 2.16 in [12]. The PBM binding z-score is -0.459 in assay [13]; -1.39 in [14]; 0.396 in [15]; 0.04 in assay [16]; -0.806 in assay [17]; 1.15 in [18]. For the same sequence, the PBM binding z-score in [19] was -0.622; in assay [20], 1.06.
TCGTATAGGTAAAAGGTGAAAGTCGGTGTGGTAA: the PBM binding z-score in [1] worked out at 1.99; in [2], 2.05; in assay [3], 0.453; in assay [4], 2.23; in assay [5] it was 0.0721; in assay [6], 4.51. The PBM binding z-score in [7] was determined as 6.49; in assay [8], 7.01; in [9], 6.31; in assay [10], 7.11; in assay [11], 3.45; in assay [12], 3.77. Besides, the PBM binding z-score is 0.0937 in assay [13]; 0.179 in [14]; 2.3 in [15]; 1.96 in assay [16]; 1.02 in [17]; 3.01 in [18]. Also, the PBM binding z-score in assay [19] came to 1.25; in [20] it was 2.08.
TAGCCTAGATCATGCGGGCCAGTATAGTGTCGGC: the PBM binding z-score is -2.92 in assay [1]; -1.33 in [2]; -1.04 in assay [3]; -1.36 in assay [4]; -0.772 in assay [5]; -0.834 in assay [6]. Besides, the PBM binding z-score was 0.0405 in [7]; -0.522 in [8]; -0.938 in [9]; -0.742 in assay [10]; 0.553 in [11]; 0.672 in assay [12]. Besides, the PBM binding z-score was -0.852 in assay [13]; -1.76 in [14]; -1.53 in assay [15]; -1.41 in [16]; -1.04 in [17]; -1.57 in assay [18]. The PBM binding z-score in assay [19] was -0.691; in [20], -1.2.
As to AGAACGAGGGCACGCTGAGTTGATAGCAGAGTAG, the PBM binding z-score in [1] was 0.783; in assay [2] it was 0.47; in assay [3], -0.551; in assay [4], 0.0516; in [5], -0.876; in assay [6], 2.36. For the same sequence, the PBM binding z-score in [7] is 2.01; in assay [8], 1.79; in assay [9] it was 0.0193; in assay [10] it was 0.94; in assay [11] it was 4.13; in [12], 3.81. Moreover, the PBM binding z-score in assay [13] is 0.29; in [14], -0.41; in assay [15], 0.297; in [16], 1.28; in [17], -0.0574; in assay [18], 0.83. Moreover, the PBM binding z-score in assay [19] was determined as 0.0569; in [20] it was 2.52.
Turning to CCTAGTTGGTCAGGAGGTCACACCCCGGATATGA, the PBM binding z-score in assay [1] came to 3.53; in assay [2], 3.05; in assay [3] it was 2.07; in assay [4] it was 3.15; in [5], 0.855; in assay [6], 3.98. In addition, the PBM binding z-score in assay [7] turned out to be 2.86; in assay [8], 3.57; in assay [9], 1.05; in assay [10], 3.09; in assay [11], 1.1; in [12], 3.66. Also, the PBM binding z-score in assay [13] worked out at 0.426; in assay [14] it was 0.108; in assay [15], 3.14; in assay [16] it was 4.1; in [17], 1.16; in assay [18], 4.24. Moreover, the PBM binding z-score in assay [19] worked out at 2.03; in assay [20], 3.71.
In the case of TCTGCTACGTCAGTTGGTCAGCTAACGAGCTGCC, the PBM binding z-score in assay [1] is -1.7; in assay [2], -0.859; in assay [3], -1.04; in assay [4] it was -1.12; in assay [5], -0.14; in [6], -0.303. Besides, the PBM binding z-score in [7] was -0.674; in assay [8], 0.0272; in assay [9] it was 1.01; in assay [10] it was 0.437; in [11], 0.19; in assay [12], -0.135. Further, the PBM binding z-score in assay [13] is 0.134; in assay [14] it was 0.236; in assay [15] it was -2.23; in [16], -0.876; in assay [17], -1.18; in assay [18], -0.819. In addition, the PBM binding z-score was -1.96 in [19] and -0.0758 in assay [20].
With GCATATACGTAATACAAGGTGAAAGTCCGATTGT, the PBM binding z-score in [1] amounted to 0.409; in [2], 0.28; in assay [3], 0.383; in assay [4] it was 0.441; in assay [5], 0.0307; in assay [6], 0.855. In addition, the PBM binding z-score is 0.906 in assay [7]; 0.499 in assay [8]; 0.287 in assay [9]; 0.554 in assay [10]; -0.0308 in assay [11]; 0.718 in assay [12]. In addition, the PBM binding z-score in assay [13] was 0.51; in assay [14] it was 1.15; in assay [15] it was 0.296; in assay [16], 0.381; in assay [17], 0.191; in assay [18], 0.815. Besides, the values for the PBM binding z-score in assay [19] and in assay [20] were 0.672 and 0.666, respectively.
